# Rows were chosen to be rich in hits. Some 19% of all compounds tested hit in one or more screens of this group.
# TDP1 cell noCPT – qHTS for Inhibitors of human tyrosyl-DNA phosphodiesterase 1 (TDP1): qHTS in cells in absence of CPT; hit rate 15% among 420,000; Potency, µM (series often up to 46.2 µM), for the others: top-dose activity change, negative = growth inhibition, hits mostly inhibitors; DT40 Tdp1-/- hTDP1 cells, no CPT, ATP luminescence, 48 h; further: potency means the concentration at half of the fitted maximal effect; nearly all actives have a fitted effect of over 55% in size
#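 Readout: luminescence from CellTiter-Glo after 30 min in the dark at RT. Cells: DT40 Tdp1-/- with stable hTDP1, 400/well. Exposure: compounds alone, ≥48 hr, 37 °C.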
# HT1080 IDH1KD tx – kills HT-1080 cells with IDH1 knockdown; hit rate 2% among 360,000; HT-1080 IDH1 knockdown viability, ATP luminescence, 48 h; Potency, µM (top dose mostly 46.1 µM), without a hit: at the highest dose activity, negative = toxicity, actives largely listed as cytotoxic; AID 686971;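 further: potency means the concentration at half of the fitted maximal effect; 0% = DMSO wells and -100% = cell-free medium wells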
#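 In this qHTS, HT-1080 cells depleted of IDH1 are exposed for 48 h at 37 °C to compound titrations. Toxicity is scored from CellTiter-Glo luminescence, with DMSO as full viability and medium alone as none.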
# IL-1B inflam inh – inflammasome signaling inhibition, IL-1 beta readout; THP-1 LPS/ATP IL-1B secretion, AlphaLISA, 16 h; stronger effect = lower value; hit rate 4.7% among 360,000; AID 743279; activity change, % at 57.5 µM; in the data active means activity change below about -50%; inconclusive means mostly about -30% to -49%
#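 THP-1 cells pretreated 1 hr with compounds (up to 57.5 uM final), then stimulated with LPS (250 ng/mL final) plus ATP (1.25 mM final); secreted IL-1B measured by AlphaLISA after 16 hr, decreased signal indicating inhibition.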
# DT40 TDP1 CPT – growth inhibition of DT40 Tdp1-/-;hTDP1 cells with camptothecin (screen for TDP1 inhibitors); chicken DT40 Tdp1-/-;hTDP1 cells + 20 nM CPT, ATP luminescence, 48 h; Potency, µM (highest dose often 46.2 µM), without a hit: at the top dose activity change, negative = growth inhibition, actives largely listed as inhibitors; hit rate 12% among 420,000; AID 686979; further: potency means the concentration at half of the fitted maximal effect; nearly all actives have a fitted effect of over 55% in size
#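 Chicken DT40 Tdp1-/- cells complemented with human TDP1, 400 cells/well, exposed to compounds plus 20 nM camptothecin for at least 48 h at 37 C; viability read as ATP content by CellTiter-Glo luminescence.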
# ELG1 repair inh – inhibitors of ELG1-dependent DNA repair in HEK293T cells | HEK293T ELG1-luciferase reporter, luminescence, 16 h; DNA damage induced by 5-fluorouridine | hit rate 2.3% among 330,000 | Potency, µM (highest dose often 46.1 µM), for the others: at the highest dose activity change, negative = inhibition, most hits filed as inhibitors; further: potency means the concentration at half of the fitted maximal effect; nearly all actives have a fitted effect of over 55% in size
#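 HEK293T cells expressing luciferase-tagged ELG1 (2,000/well) received 5-Fluorouridine plus compound or DMSO for 16 hr at 37 °C. Luciferase was read by ONE-Glo luminescence after 30 min at room temperature.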
# HT1080-NT tox – kills 2HG-producing HT-1080-NT fibrosarcoma cells | HT-1080-NT fibrosarcoma viability, CellTiter-Glo ATP luminescence, 48 h | Potency, µM (doses to about 46.1 µM), for inactives: at the highest dose activity, negative = less viability, hits mostly cytotoxic | hit rate 1.6% among 360,000;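 further: NT is the 2HG producing partner of a matched IDH1 knockdown line; potency means the concentration at half of the fitted maximal effect; 0% = DMSO-treated cells and -100% = media-only wells without cells; nearly all actives have a fitted effect of over 55% in size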
#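 Luminescent CellTiter-Glo readout after 48 hours of compound exposure at 37 degrees C defined viability of HT-1080-NT cells. Activity was normalized to DMSO wells and cell-free media wells; concentration-response curves were fitted and assigned curve classes.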
# * marks the source's active call; other numbers are inactive results; ? = inconclusive; · = no result given; ! = not active in a repeat; [ ] = dose if it differs, or a comment. Unless noted, the call rests on the fitted dose curve; in most records, active means well fitted curve in the direction sought with a large enough effect; inconclusive means small, poorly fitted or top-dose-only effect, or another doubt; inactive means no such curve, though single readings can be large; an effect the other way counts as inactive or inconclusive. Unless noted, on the % scale 0 is the no-effect control and ±100 the full control effect.
SMILES,TDP1 cell noCPT,HT1080 IDH1KD tx,IL-1B inflam inh,DT40 TDP1 CPT,ELG1 repair inh,HT1080-NT tox
COc1ccc(Nc2nc3ccccc3c(=O)[nH]2)cc1,?,5%,3,?,15%,6%
Cc1c(CN(C)C)c2c(n1Cc1ccccc1)C(=O)c1ccc(Br)cc1-2,?,?,-68*,?,-19%,18µM*
O=C(CN1CCN(S(=O)(=O)N2CCCCCC2)CC1)Nc1cc(Cl)ccc1Cl,?,9%,37,-29%,?,13%
O=C(NNC(=O)C1C2CCCCC21)c1coc(=O)c(Br)c1 (stereo unspecified),4.1µM*,0%,10,4.1µM*,?,-1%
CN(CC1COc2ccccc2O1)C(=O)CSc1ncccn1 (stereo unspecified),-10%,10%,15,-13%,?,-1%
CCN1CCN(CC(=O)n2c3c(c4ccccc42)CC(C)CC3)CC1 (stereo unspecified),18µM*,0%[9.24 µM],-12,?,1%,?
CCOC(=O)c1c(-c2ccccc2)oc2ccc(OCc3cccc(Br)c3)cc12,-28%,·,·,-13%,·,·
COc1cc(C(=O)Nc2nc3c(s2)Cc2c(Br)ccc(OC)c2-3)cc(OC)c1OC,15µM*,·,·,15µM*,·,·
Cn1c(-c2ccc3ccccc3n2)nc2cnccc21,15µM*,-2%,0,18µM*,?,-4%
Oc1ccc(C=NNC(=S)Nc2cccnc2)nc1,21µM*,?,64,16µM*,·,?
COc1ccc(CCNC(=O)CCc2cn(Cc3ccc(F)cc3)c3ccccc23)cc1OC,16µM*,·,·,?,·,·
Cc1ccc(NC(=O)/C=C/c2ccco2)nc1,0.0058µM*,0.0058µM*,-29,0.013µM*,?,0.046µM*
O=[N+]([O-])c1ccc(Sc2cccc3cccnc23)c2cccnc12,26µM*,4%,27,18µM*,?,0%
C[C@H](CO)N1C[C@H](C)[C@H](CN(C)S(=O)(=O)c2ccc3ccccc3c2)OCc2cnnn2CCCC1=O,?,0%,-23,?,·,-2%
Cc1cc(C)cc(-n2c(SCC(N)=O)nc3c(oc4ccccc43)c2=O)c1,15µM*,·,·,?,·,·
COc1ccccc1C(=O)NCC1(c2ccccc2)CCCC1,?,-4%,-77*,16µM*,?,15%
O=C(c1ccccc1Br)N(Cc1ccccc1F)C1CCS(=O)(=O)C1 (stereo unspecified),?,·,·,-28%,·,·
CC1(C(=O)Nc2ccc3nc[nH]c3c2)CCN1C(=O)C1(c2ccccc2)CC1 (stereo unspecified),-7%,1%,20,?,·,2%
O=c1c2c3c(sc2n(Cc2ccc(F)cc2Cl)c(=O)n1-c1ccc(Cl)cc1)CCC3,-11%,·,·,-12%,·,·
C(=C/c1nccc2c1[nH]c1ccccc12)/c1ccc2c(c1)OCO2,11µM*,16µM*,-2,5.6µM*,?,?
Cc1ccc(NC(=O)N2CC=C(c3c[nH]c4ccccc34)CC2)cc1Cl,10µM*,·,·,18µM*,·,·
CCC(C)(C)c1ccc(OCCN2C(=O)NC(C)(C)C2=O)cc1,?,-7%,15,?,1%,-10%
NC(=O)Cn1c(=O)n(-c2ccccc2)c(=O)c2oc3ccccc3c21,-13%,9%,-50*,-9%,-1%,?
CCc1cn(C2CC(O)C(CO)O2)c(=O)[nH]c1=O (stereo unspecified),-28%,7%,33,?,?,3%
COc1cccc(OC)c1C(=O)Nc1nc(-c2ccccc2)cs1,-16%,5%,-4,-23%,-11%,14%
SMILES,TDP1 cell noCPT,HT1080 IDH1KD tx,IL-1B inflam inh,DT40 TDP1 CPT,ELG1 repair inh,HT1080-NT tox
c1ccc(CN2C3=NCCN3c3ccccc32)cc1,-9%,0%,9,4%,-21%,-1%
Oc1ccc(N2CCN(Cc3cc4c(cc3Br)OCCO4)CC2)cc1,23µM*,-25%,-2,?,?,-17%
CCCC(=O)Nc1ccc(-c2nc3ncccc3o2)cc1C,-15%,·,·,-17%,·,·
COc1ccc(C(O)c2ncc(-c3cccc(C(F)(F)F)c3)[nH]2)cc1F (stereo unspecified),?,-24%,-25,16µM*,·,-11%
OCCCCNCc1ccc(OCc2ccc(Cl)cc2Cl)cc1,23µM*,?,-101*,21µM*,12%,?
COCOCCn1cc(CN2CCS(=O)(=O)N(Cc3ccc(-c4ccc(F)nc4)cc3)C(CC(C)C)C2=O)nn1 (stereo unspecified),?,-1%,-14,?,·,-1%
CSc1ncccc1C(=O)Nc1cccc(S(=O)(=O)N(C)c2ccccc2)c1,?,-3%,-3,18µM*,?,-4%
O=C(Oc1c(Cl)cc(Cl)c2cccnc12)c1cccs1,?,21µM*,48,16µM*,?,21µM*
COc1ccccc1/C=N/NC(=O)COCC(=O)N/N=C/c1ccccc1OC,-10%,-8%,37,-2%,-6%,0%
C/C(=N/NC(=O)c1ccc(C(C)(C)C)cc1)c1ccccn1,0.23µM*,5.8µM*,84,0.46µM*,·,7.3µM*
Cc1noc(C)c1S(=O)(=O)N1CCCC1C(=O)O (stereo unspecified),-1%,5%,18,-1%,6%,19%
C=CCNC(=S)N/N=C(\C)c1cc(OC)c(OC)c(OC)c1,2.9µM*,-8%,0,4.1µM*,-8%,-8%
C/C(=N\NC(=O)c1ccc(Cl)c(Cl)c1)c1ccc(Br)s1,1.5µM*,-6%,6,1.5µM*,-14%,-1%
CC1Oc2ccc(C#N)cc2N(Cc2ccccc2OC(F)(F)F)C1=O (stereo unspecified),-25%,16%,76,-18%,·,29%
Cc1ccc(NC(=O)[C@@H](NC(=O)c2cccc(S(=O)(=O)N3CCOCC3)c2)C(C)C)cc1C,12µM*,-7%,2,?,-19%,-9%
COc1ccc(CNCCC(c2ccc3c(c2)OCO3)c2ccccc2OC)cc1 (stereo unspecified),2.9µM*,·,·,6.5µM*,·,·
COc1ccc(Nc2cc(Nc3ccc(OC)cc3)ncn2)cc1,13%,7%,-2,5%,21%,6%

# Screening results: PubChem, National Center for Advancing Translational Sciences (NCATS)
